In the library only some 1.4% were active in any assay of this set; here they are far more common.
rTrxR1 inhibitor – rat TrxR1 inhibition; 390,000 tested, 1% active; Potency, µM (doses to about 114 µM), hits mostly inhibitors; AID 588453; recombinant rTrxR1, NADPH fluorescence consumption, selenite substrate; O89049; also: nearly all actives have a fitted effect of over 65% in size
Target sequence (O89049 whole entry, looked up): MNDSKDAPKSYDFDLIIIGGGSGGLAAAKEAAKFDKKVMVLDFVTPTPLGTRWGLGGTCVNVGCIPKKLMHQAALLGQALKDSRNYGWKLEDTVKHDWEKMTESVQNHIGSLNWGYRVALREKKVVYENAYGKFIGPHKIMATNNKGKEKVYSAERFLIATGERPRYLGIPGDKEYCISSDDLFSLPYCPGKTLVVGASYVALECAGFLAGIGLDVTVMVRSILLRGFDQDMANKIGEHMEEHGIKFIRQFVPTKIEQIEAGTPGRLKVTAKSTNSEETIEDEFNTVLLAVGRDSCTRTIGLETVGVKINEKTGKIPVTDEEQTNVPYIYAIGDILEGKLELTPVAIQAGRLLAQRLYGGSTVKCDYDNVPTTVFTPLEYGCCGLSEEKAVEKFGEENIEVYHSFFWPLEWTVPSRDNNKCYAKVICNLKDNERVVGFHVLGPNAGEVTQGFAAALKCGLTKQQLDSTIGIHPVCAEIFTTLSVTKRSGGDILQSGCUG
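Rat TrxR1 (90 nM in the dispensed reagent) was pre-reduced with 400 uM NADPH for 5 min at room temperature, then incubated with compound for 15 min. After 400 uM selenite was added, NADPH fluorescence (Ex 340/Em 450 nm) was followed for 8 min.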
N370S GC – N370S glucocerebrosidase modulation, Gaucher chaperone candidate. N370S GC spleen homogenate, 4MU-glucoside fluorescence. 330,000 tested, 0.092% active. Potency, µM (doses to about 59.4 µM), actives largely listed as inhibitors. P04062
TrxR1 substrate – substrates of rat thioredoxin reductase 1; O89049; purified TrxR1 substrate turnover, NADPH consumption readout; Potency, µM (doses to about 114 µM); 390,000 tested, 0.01% active; AID 588456; also: nearly all actives have a fitted effect of over 50% in size
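Rat TrxR1, dispensed at 90 nM, was prereduced with 400 uM NADPH (final) for 5 min at ~22 deg C, then incubated with compound 15 min before 400 uM selenite. A first-read NADPH fluorescence drop versus no-compound background flagged substrates.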
A-T KAP1 phos – potential ataxia-telangiectasia treatments restoring KAP-1 phosphorylation. AID 485349. Potency, µM (top dose mostly 57.5 µM), usual class: activators. 320,000 tested, 0.19% active. F2112 A-T fibroblasts, KAP-1 phosphorylation AlphaLISA; neocarzinostatin DNA damage 30 min before lysis; also: nearly all actives have a fitted effect of over 45% in size
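ATM-like activity read as KAP-1 phosphorylation via AlphaLISA donor/acceptor antibody pairs after lysis and 6 hr at 25C. Cells were ATM-null patient fibroblasts (F2112, hTERT), dosed 60 min, then exposed to the DSB inducer NCS for 30 min.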
pAkt inh – inhibitors of Akt phosphorylation | Neuro2A IGF-stimulated pAkt S473 HTRF, 20 min; hits give low values | activity change, % for hits at 50 µM | 360,000 tested, 0.32% active; in the data active = activity change below about -80%; inconclusive = mostly about -51% to -80%
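Neuro2A cells in DMEM with 0.5% FBS, overnight at 37 deg C, given compound at single 50 µM final, then IGF (6 nM final) for 20 min at 37 deg C. Lysed; phospho-Akt Ser473 by HTRF after 24 h, 665/615 ratio.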
Pin1 inhibitor – human Pin1 inhibition | Potency, µM (top dose mostly 115 µM), actives largely listed as inhibitors | 390,000 tested, 0.009% active | Q13526 | Pin1 FP peptide displacement, HiFluor488, 10 min | AID 504891; active = well fitted inhibition curve with a large enough effect in the polarisation, with a control signal flat, not every such curve was filed as active; inconclusive = small, poorly fitted or top-dose-only effect, or effect the other way, or a change in a side signal; inactive = no such curve, though single readings can be large or run the other way; the % refers to the polarisation
Target sequence (Q13526 whole entry, looked up): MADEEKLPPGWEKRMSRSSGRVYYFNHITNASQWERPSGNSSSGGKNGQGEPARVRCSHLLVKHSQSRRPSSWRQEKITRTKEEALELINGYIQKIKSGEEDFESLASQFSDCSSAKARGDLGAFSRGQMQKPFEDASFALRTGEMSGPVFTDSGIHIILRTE
Hits are given with their value; n = inactive; u = inconclusive; x = not tested or not shown; [ ] = another dose, or the depositor's remark. Unless noted, calls follow the shape of the dose curve; as a rule, active = well fitted curve in the direction sought with a large enough effect; inconclusive = small, poorly fitted or top-dose-only effect, or another doubt; inactive = no such curve, though single readings can be large; an effect the other way counts as inactive or inconclusive.

SMILES	rTrxR1 inhibitor	N370S GC	TrxR1 substrate	A-T KAP1 phos	pAkt inh	Pin1 inhibitor
Fc1ccc(-n2cc(-c3ccccc3)c3c(NC4CCCCC4)ncnc32)cc1	n	x	n	x	x	u
CC(C)NC(=O)c1sc2nc(-c3cccs3)cc(-c3cccs3)c2c1N	n	n	n	n	-93.6%	u
COCCNC(=O)c1cccc(-n2c(C)nc3cccnc32)c1	n	x	n	x	x	n
COc1ccc(NC(=O)/C(Cl)=C(/Cl)S(=O)(=O)Cc2ccc(C)cc2)cn1	2.24µM	n	n	x	n	n
COC(=O)c1oc2ccccc2c1NC(=O)CN1CCCC1	n	n	n	n	n	n
Cc1ccc2cc(/C=C(\C#N)C(N)=O)c(N3CCCCC3)nc2c1	n	n	n	n	n	u
Cc1nn(C)c(C(=O)Sc2cccc(Cl)c2)c1[N+](=O)[O-]	2µM	n	n	n	n	n
COc1ccc(NS(=O)(=O)c2ccccc2C(=O)O)cc1	x	x	x	x	x	n
O=S(=O)(c1ccc2c(c1)OCCO2)N1CCN(S(=O)(=O)c2cccc(Cl)c2F)CC1	x	x	x	x	x	n
O=C(Nc1ccc(S(=O)(=O)Nc2nccs2)cc1)c1cccc(N2C(=O)c3ccccc3C2=O)c1	n	n	n	n	n	u
CN1CCN(CC(C)(C)NS(=O)(=O)c2ccccc2)CC1	n[11.4 µM]	x	n[11.4 µM]	n	n	n
Cc1nnc(SCC(=O)NC(=O)Nc2ccc3c(c2)OCCO3)n1N	n	n	n	0.708µM	n	n
Fc1ccc(Nc2nc(SCc3cccc(Cl)c3)nc3ccccc23)cc1	n	x	n	x	x	n
Cc1cc(NS(=O)(=O)c2ccc(NC(=O)/C=C/c3ccco3)cc2)nc(C)n1	13µM	n	n	n	n	n
O=C1C=CC(=O)C(C2=C3C(=O)N(CCc4ccccc4)CC(=O)N3CCC2)=C1	3.2µM	n	n	n	n	u
CCc1nc(-c2ccc(-c3ccc(OC)cc3)nc2OC)no1	n	n	n	n	n	n
Cc1ccc(S(=O)(=O)NNC(=O)c2cccnc2)cc1	n	n	n	n	n	n
O=C(O)/C=C/c1ccc([N+](=O)[O-])o1	10µM	n	n	n	n	n
COc1ccc(NCc2cc(=O)oc3cc(NC(C)=O)ccc23)cc1	n	n	n	2.5µM	n	n
Cc1nn2c(-c3ccco3)ccnc2c1-c1ccc(Cl)cc1	n[11.4 µM]	x	n[11.4 µM]	x	x	n
Cc1nn(Cc2ccccc2)c(C)c1NC(=O)CSc1nc(C2CC2)nc2c1cnn2-c1ccccc1	n	n	n	n	-114%	n
COC(=O)C1=C(C)N(Cc2ccco2)C(=O)/C1=C\c1ccc([N+](=O)[O-])cc1	20µM	n	n	n	n	n
O=C1/C(=C\c2ccc(Cl)cc2)CCC1CNc1ccc(Cl)cc1 (stereo not given)	7.94µM	x	n	x	n	n
CCN1/C(=C/C=C/C=C/C=C/c2sc3ccccc3[n+]2CC)Sc2ccccc21	n	n	n	n	n	u
CCC(C(=O)C(C)C(O)C(C)CCc1ccc(C)c(O)c1C(=O)O)C1OC(CC)(C2CC[C@@](O)(CC)C(C)O2)CC1C (stereo not given in full)	x	n	x	x	x	x
SMILES	rTrxR1 inhibitor	N370S GC	TrxR1 substrate	A-T KAP1 phos	pAkt inh	Pin1 inhibitor
COc1ccc(NC(C)=O)c([N+](=O)[O-])c1[N+](=O)[O-]	5µM	x	n	x	n	n
O=C(CCC(=O)c1ccc(F)cc1)OCc1nnc(-c2ccc([N+](=O)[O-])cc2)o1	50.1µM	x	n	n	n	n
Cc1ccnc2ccc(I)cc12	n	x	n	x	x	x
N#Cc1c(NC(=O)CN2CCOCC2)oc(-c2ccccc2)c1-c1ccccc1	n	n	n	n	-107%	n
CCOC(=O)C1=C(C)N(c2ccc(OC)cc2)C(=O)/C1=C\c1ccc(O)c(OCC)c1	40µM	n	n	13µM	n	n
CCC(=O)N1CCc2cc(S(=O)(=O)N3CCN(c4ccccc4F)CC3)ccc21	n	x	n	x	x	n
Cc1cccc(NC(=O)Cn2c(=O)n(Cc3ccc4c(c3)OCO4)c(=O)c3ccccc32)c1	n	x	n	x	x	n
O=C(O)c1cccc(Nc2ccc3nonc3c2[N+](=O)[O-])c1	n	n	n	n	n	n
COc1cc(CNc2ccc(O)cc2)cc(Br)c1OCc1ccccc1F	20µM	n	n	n	n	x
O=C(C[n+]1ccncc1)c1cccc2ccccc12	n	x	n	x	x	x
O=C(CCN1CCc2ccccc2C(c2ccccc2)C1)c1ccc2c(c1)OCCO2 (stereo not given)	1.1µM	n	n	n	n	n
Oc1ccccc1Nc1nc(NCc2ccco2)c2ccccc2n1	n	u	n	n	n	n
CCNc1ncc2nc(CCc3ccccc3)c(=O)n(C[C@H]3CCCO3)c2n1	x	n	x	x	x	x
O=C1NC2c3c(Cl)sc(Cl)c3C(=O)C2O1 (stereo not given)	6.3µM	x	n	x	n	x
CCOc1ccc(-c2nnc(SCC(=O)NCc3ccc(Cl)cc3)o2)cc1	50µM	x	n	x	x	n
CCOc1ccc(NC(=S)N(CCc2c(C)[nH]c3ccc(C)cc23)Cc2ccncc2)cc1	n	14.1µM	n	n	n	n
CC1Cc2ccccc2N1C(=O)CSc1nnc(CSc2ncccn2)n1C (stereo not given)	n	n	n	n	-81.4%	n
COc1cc2c(cc1OC)C(c1c(Cl)cccc1Cl)=NCC2	x	x	x	x	n	x
COc1cc(OC)c(OC)cc1/C=c1\[nH]c(=O)/c(=C/c2cc(OC)c(OC)cc2OC)[nH]c1=O	n	x	n	x	x	x
COCCNC(=O)c1noc2c1CCc1cc(OC)ccc1-2	u	n	n	n	n	n
CC(C)(C)n1ncc2c(=O)n(CC(=O)c3ccccc3)cnc21	n	n	n	n	-115%	n
O=C(N/N=C/c1ccc(N2CCOCC2)o1)c1cccc(F)c1	11µM	n	n	x	n	n
COc1cc(/C=C2\C(=O)ON=C2c2ccccc2)cc(Cl)c1O	15.8µM	n	n	n	n	n
CC(C)(C)n1ncc2c(=O)n(Cc3ccc(F)c(F)c3F)cnc21	n	x	n	x	x	x
COc1ccc(CCNC(=O)/C=C/c2ccco2)cc1OC	7.94µM	n	n	n	n	n
SMILES	rTrxR1 inhibitor	N370S GC	TrxR1 substrate	A-T KAP1 phos	pAkt inh	Pin1 inhibitor
C[N+]1(CC(=O)c2ccccc2)CCc2ccccc2C1 (stereo not given)	n	x	n	x	x	x
O=C(NC(=S)NNS(=O)(=O)c1ccccc1)c1ccc([N+](=O)[O-])cc1	14µM	n	n	n	n	n
CCOc1ccc(/C=C/C(=O)c2cc(Br)ccc(=O)c2O)cc1	35.5µM	u	n	n	n	u
COC(=O)C(CC(=O)c1ccc(Br)cc1)n1nc(C)cc1C (stereo not given)	8.91µM	n	n	n	n	n
O=C1/C(=C/c2ccncc2)SC(=S)N1N1CCOCC1	22µM	n	n	n	n	n
COc1ccc(S(=O)(=O)NCC(c2ccco2)S(=O)(=O)c2ccc(C)cc2)cc1C (stereo not given)	11.2µM	x	n	x	x	n
